# From publication PMC5540273 (PLoS ONE, 2017)
# Tested on: NEK3
# Settings: concentration: 1 μM, replicates: in singlicate; n = 1
# 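Note: KINOMEscan kinase panel screen.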
row,Compound,%Inh [%]
1,Cn1ccc2ncnc(Oc3ccc(NC(=O)Nc4ccncc4)c(Cl)c3)c21,24
2,COc1cc2c(cc1OC[C@@H](O)CO)ncc1c3ccc(C#N)cc3[nH]c21,37
3,Cc1cn2c(=O)cc(N3CCOCC3)nc2n1Cc1cccc(Cl)c1Cl [GSK2334006],0
4,Cn1cc(-c2ccc3c(c2)CCN3C(=O)Cc2ccccc2Cl)c2c(N)ncnc21 [GSK2608885],0
5,NS(=O)(=O)c1cccc(-c2ccc3nccc(-c4cccc(S(N)(=O)=O)c4)c3c2)c1 [GW867253],29
6,Cl.Oc1cccc(Nc2ccnc3cc(-c4ccncc4)ccc23)c1 [GW494601],1
7,[2H]C([2H])(c1cccc(C(F)(F)F)c1C)n1ccn2c(=O)nc(N3CCOCC3)cc12 [GSK2336394],1
8,Cl.Nc1ncnc2occ(-c3ccc(NC(=O)Nc4cc(C(F)(F)F)ccc4F)cc3)c12 [SB-707548],1
9,O=C1NC(=O)C(N2CCc3ccccc32)=C1c1cccc(Cl)c1 [SB-408010],14
10,C[C@@H](Oc1cc(-n2cnc3ccc(NC(=O)NC(C)(C)C)cc32)sc1C(N)=O)c1ccccc1Cl [GSK346294],5
11,O=c1cc(N2CCOCC2)nc2n(Cc3cccc(Cl)c3Cl)c(C3CC3)nn12 [GSK2358994],5
12,CSc1ccc(-c2cc3ncnc(SCC(=O)O)c3s2)cc1,31
13,c1ccc(-c2n[nH]cc2-c2ccnc3ccccc23)nc1 [GW271431],14
14,O=C(NCCNc1ccnc(Nc2ccc(F)cc2)n1)c1cc2ccccc2s1 [GSK1379874],4
15,Fc1ccc(-c2ncn(CCCN3CCOCC3)c2-c2cccnc2)cc1 [SB-211743],15
16,Cc1ccc(NC(=O)c2ccnc(N3CCN(C)CC3)c2)cc1-c1ccc(C(=O)NCC2CC2)cc1 [GW775604],20
17,CN1c2ccc(CNc3ccc(F)cc3)cc2-c2c(cnn2C)S1(=O)=O,28
18,CNc1ncnc2[nH]ncc12 [SKF-18355],26
19,COCCNC(=O)c1ccc(-c2cc(C(=O)NC3CC3)cc(F)c2C)cc1 [GW868318],26
20,CCc1ccnc(/C=C/c2n[nH]c3cc(Sc4ccccc4C(=O)NC)ccc23)c1,1
21,CC(C)Oc1ccc2c(-c3ccnc(Nc4ccc(N5CCN(C)CC5)cc4)n3)cnn2n1 [GW696155],98.5
22,c1ccc(-c2cc(-c3c[nH]nc3-c3ccccn3)ccn2)cc1 [GW576604],2
23,Fc1ccc(-c2ncn(CCCN3CCOCC3)c2-c2ccccn2)cc1 [SB-211742],28
